We go through eight compounds from PubChem BioAssay (Tox21).

A short description of test [1]: qHTS assay to test for compound auto fluorescence at 535 nm (green) in HEK293 cells (AID 720680).
Test [2] is described as follows: qHTS assay to test for compound auto fluorescence at 460 nm (blue) in HEK293 cell free culture (AID 720681). In short, it runs like this:
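Test compounds were pinned into cell-free culture medium (DMEM with 10% FBS) and fluorescence was read directly at Ex/Em 405/460 nm. Signals were expressed as fluorescence equivalents of triamterene, with DMSO vehicle as control.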
In general terms: qHTS replaces the single test concentration by a dilution series.

Test [3] is described as follows: qHTS assay to test for compound auto fluorescence at 535 nm (green) in HEK293 cell free culture (AID 720682). An outline of the steps: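 Green-label autofluorescence (485 nm excitation, 535 nm emission) measured on compound added to cell-free culture medium (DMEM, 10% FBS). Output is expressed relative to fluorescein.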
Test [4] can be described thus: qHTS assay to test for compound auto fluorescence at 590 nm (red) in HEK293 cell free culture (AID 720683). An outline of the steps:
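Tox21 10K library compounds were pinned into cell-free DMEM with 10% FBS and fluorescence was read at excitation 540 nm. Activity is expressed as Rose Bengal sodium equivalency.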

The nature of test [5]: qHTS assay to test for compound auto fluorescence at 590 nm (red) in HepG2 cell free culture (AID 720684). An outline of the steps: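 Ex 540 / Em 590 nm read of compound in cell-free MEM (10% FBS). Rose Bengal sodium reference.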
The nature of test [6]: qHTS assay to test for compound auto fluorescence at 460 nm (blue) in HepG2 cell free culture (AID 720685). In short, it runs like this:
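Cell-free plates of MEM plus 10% FBS received 23 nL compound or DMSO vehicle; blue-channel (405/460 nm) intensity scored against triamterene as reference fluorophore.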

The nature of test [7]: qHTS assay to test for compound auto fluorescence at 535 nm (green) in HepG2 cell free culture (AID 720686).
Test [8] is described as follows: qHTS assay to test for compound auto fluorescence at 460 nm (blue) in HepG2 cells (AID 720687). An outline of the steps:
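Cells (2,000/well in MEM with 10% FBS) attached overnight at 37 C, then were exposed to compound or DMSO for 1 hr at 37 C, 5% CO2. Fluorescence read at Ex/Em 405/460 nm, expressed as triamterene-equivalent signal.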

Test [9] concerns the target Glucocorticoid receptor (Homo sapiens) (UniProt P04150). In words: qHTS assay to identify small molecule agonists of the glucocorticoid receptor (GR) signaling pathway (AID 720691; active = well fitted activation curve with a large enough effect in the signal ratio in the repeat runs, not every such curve was filed as active; the % refers to the signal ratio). An outline of the steps:
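Cells: GR-bla HeLa, endogenous GR with stably integrated GRE-beta-lactamase reporter. Treatment 18 h, 37 C, compounds delivered in DMSO. Detection via LiveBLAzer B/G FRET substrate, 2 h RT, fluorescence intensity.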

For test [10] the target is unchanged. In words: qHTS assay to identify small molecule antagonists of the glucocorticoid receptor (GR) signaling pathway (AID 720692; active = well fitted inhibition curve with a large enough effect in the signal ratio in the repeat runs, not every such curve was filed as active; the % refers to the signal ratio). In short, it runs like this:
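Quantitative HTS in antagonist format: HeLa cells expressing endogenous GR and a stably integrated GRE-bla reporter, stimulated with 5 nM dexamethasone (final) alongside test compounds for 18 h.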

Test [11] can be described thus: qHTS assay to identify small molecule antagonists of the glucocorticoid receptor (GR) signaling pathway - cell viability counter screen (AID 720693). Note: nearly all actives have a fitted effect of over 55% in size.
A short description of test [12]: qHTS assay for identifying genotoxic compounds that show differential cytotoxicity against isogenic chicken DT40 cell lines with known DNA damage response pathways - wild type cell line (AID 743012). Note: nearly all actives have a fitted effect of over 60% in size. Note: potency is the fitted concentration of half-maximal effect. In short, it runs like this: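 Luminescent ATP viability signal (CellTiter-Glo, 30 min RT) recorded after wild type DT40 cells were incubated with compounds for 40 h at 37 C/5% CO2.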

Test [13] in a line: qHTS assay for identifying genotoxic compounds that show differential cytotoxicity against isogenic chicken DT40 cell lines with known DNA damage response pathways - Rev3 mutant cell line (AID 743014). Note: nearly all actives have a fitted effect of over 55% in size. Note: potency is the fitted concentration of half-maximal effect.
A short description of test [14]: qHTS assay for identifying genotoxic compounds that show differential cytotoxicity against isogenic chicken DT40 cell lines with known DNA damage response pathways - Rad54/Ku70 mutant cell line (AID 743015). Note: nearly all actives have a fitted effect of over 60% in size. Note: potency is the fitted concentration of half-maximal effect.
Test [15] in a line: qHTS assay to identify small molecule antagonists of the androgen receptor (AR) signaling pathway - cell viability counter screen (AID 743033; note: nearly all actives have a fitted effect of over 45% in size).
A short description of test [16]: qHTS assay to identify small molecule antagonists of the androgen receptor (AR) signaling pathway using the MDA cell line - cell viability counter screen (AID 743041; note: nearly all actives have a fitted effect of over 45% in size). In short, it runs like this: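 In this qHTS counter assay, fluorescence intensity after CellTiter-Fluor addition indicated viability of MDA-kb2 AR-luc cells given compounds and R1881 for 16 h at 37C.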

Values without a mark were called inactive. Inconclusive results are not listed. The source made the active and inactive calls. Unless noted, calls come from the whole dose curve; as a rule, active = well fitted curve in the direction sought with a large enough effect in the repeat runs; inconclusive = weak or mixed curves; inactive = no such curve, though single readings can be large; an effect the other way counts as inactive or inconclusive.
% is set by controls: 0 for no effect and ±100 for the full control effect.

Sequence of Glucocorticoid receptor (Homo sapiens) (P04150 whole entry, looked up): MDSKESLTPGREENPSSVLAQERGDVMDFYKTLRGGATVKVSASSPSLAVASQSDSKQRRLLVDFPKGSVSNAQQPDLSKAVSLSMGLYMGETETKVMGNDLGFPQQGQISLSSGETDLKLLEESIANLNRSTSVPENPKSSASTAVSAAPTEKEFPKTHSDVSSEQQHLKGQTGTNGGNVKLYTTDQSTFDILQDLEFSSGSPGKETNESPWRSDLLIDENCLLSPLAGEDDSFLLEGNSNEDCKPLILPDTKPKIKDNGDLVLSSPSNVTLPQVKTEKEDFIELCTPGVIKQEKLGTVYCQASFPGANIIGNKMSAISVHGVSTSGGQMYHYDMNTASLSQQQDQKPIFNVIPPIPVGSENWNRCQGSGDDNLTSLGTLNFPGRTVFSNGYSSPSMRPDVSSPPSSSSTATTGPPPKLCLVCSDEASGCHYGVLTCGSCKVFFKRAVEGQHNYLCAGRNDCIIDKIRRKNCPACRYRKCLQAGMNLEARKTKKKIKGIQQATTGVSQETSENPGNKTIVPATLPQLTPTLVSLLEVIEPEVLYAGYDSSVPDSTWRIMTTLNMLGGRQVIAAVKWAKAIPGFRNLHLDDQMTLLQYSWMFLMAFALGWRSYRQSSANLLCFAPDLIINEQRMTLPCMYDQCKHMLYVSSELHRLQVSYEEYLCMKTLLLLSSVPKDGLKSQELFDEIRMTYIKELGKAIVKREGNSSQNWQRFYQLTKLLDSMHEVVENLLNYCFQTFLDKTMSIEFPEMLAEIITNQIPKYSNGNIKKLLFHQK

For `C=Cc1c(C)c2cc3[nH]c(cc4nc(cc5nc(cc1[nH]2)C(C)=C5CCC(=O)O)C(CCC(=O)O)=C4C)c(C)c3C=C`, the compound was classed as inactive in test [1], in test [3], in test [4], in test [5] and in test [7]. Moreover, the Potency entry in test [2], in test [6], in test [8], in test [9], in [10] and in test [11] was “inactive” in each case. Besides, the Potency entry in test [12], in [13], in test [14], in [15] and in [16] was “inactive” throughout.
As to `Cc1ccc(C(C)c2ccc(C)c(C)c2)cc1C`, the call in test [1], in test [3], in [4], in [5] and in test [7] was inactive. Moreover, the Potency entry in test [2], in test [6], in test [8], in test [9], in [10] and in test [11] was “inactive” in each case. Moreover, the Potency result in test [12], in test [13], in test [15] and in test [16] was “inactive” throughout.
For the compound `O=C(Nc1ccccc1)OCC(CN1CCCCC1)OC(=O)Nc1ccccc1` (centres undefined), in test [1], the fluorescence, % of fluorescein is 0.0795% [at 18.6 µM]. Moreover, the fluorescence, % of fluorescent control in test [2] is -0.0858% [at 18.6 µM]; in test [4], 0.0296% [at 18.6 µM]; in test [6], -0.044% [at 18.6 µM]; in [8], -0.0488% [at 18.6 µM]. The activity change in test [3] is 0.0431% [at 18.6 µM]. For the same compound, the fluorescence, % of Rose Bengal in [5] was 0.0349% [at 18.6 µM]. Besides, the fluorescence, % of fluorescein control in test [7] was 0.0354% [at 18.6 µM]. The Potency entry in [9], in [10], in test [11], in [12], in [13] and in test [15] was “inactive” throughout. In addition, in test [16], the Potency entry is “inactive”.
Turning to `CC(=O)c1ccc2c(c1)[C@H](NC(=O)c1ccc(F)cc1)[C@@H](O)C(C)(C)O2`, the result in test [1], in test [3], in [4], in test [5] and in [7] was inactive. For the same compound, the Potency entry in [2], in test [6], in test [8], in [9], in [10] and in test [11] was “inactive” each time. The Potency result in [12], in [13], in test [14], in test [15] and in test [16] was “inactive” in each case.
Turning to `CC(=O)/C(C)=C/C1C(C)=CCCC1(C)C` (centres undefined), the compound was called inactive in [1], in [3], in test [4], in test [5] and in test [7]. The Potency result in test [2], in test [6], in [8], in [9], in test [10] and in [11] was “inactive” each time. Moreover, the Potency result in test [12], in test [13], in test [14], in test [15] and in [16] was “inactive” in each case.
In the case of `CCCC(C)C`, the result in test [1], in test [3], in test [4], in test [5] and in [7] was inactive. Also, the Potency result in [2], in test [6], in test [8], in test [9], in test [10] and in [11] was “inactive” in each case. Further, the Potency entry in [12], in test [13], in test [14], in test [15] and in [16] was “inactive” throughout.
In the case of `COc1cc(C(C)(C)C)c(O)c(C(C)(C)C)c1`, the compound was called inactive in [1], in [3], in test [4], in test [5] and in test [7]. Also, the Potency entry in [2], in test [6], in test [8], in [9], in test [10] and in [11] was “inactive” throughout. The Potency result in [16] is “inactive”. Further, the Potency in test [12] was 38.6 µM (active); in [13] it was 27.3 µM (active); in test [14] it was 30.6 µM (active).
Regarding `CC1(C)[C@H]2CC[C@]1(C)[C@H](O)C2`, the outcome in [1], in test [3], in test [4], in test [5] and in test [7] was inactive. In addition, the Potency result in [2], in test [6], in test [8], in [9], in test [10] and in [11] was “inactive” throughout. Further, the Potency entry in [12], in test [13], in test [15] and in test [16] was “inactive” each time.
